# From PubChem BioAssay (NCATS)
# Records with an inconclusive call do not appear. Where a call stands in place of a potency, no number is given. Activity calls are given as the source filed them. Unless noted, calls come from the whole dose curve; as a rule, active = well fitted curve in the direction sought with a large enough effect; inconclusive = small, poorly fitted or top-dose-only effect, or another doubt; inactive = no such curve, though single readings can be large; an effect the other way counts as inactive or inconclusive.
# How the values were obtained:
# [1] = qHTS for differential inhibitors of proliferation of Plasmodium falciparum line GB4 (AID 1816); settings: Potency: Plasmodium falciparum GB4 proliferation inhibition;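 note: parasite growth measured after 72 h incubation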; note: potency is the fitted concentration of half-maximal effect
# [2] = qHTS for differential inhibitors of proliferation of Plasmodium falciparum line 3D7 (AID 1876);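 note: parasite growth measured after three days of culture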
# [3] = qHTS for differential inhibitors of proliferation of Plasmodium falciparum line D10 (AID 1877);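 note: parasites grown with compound for 72 h before DNA staining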
# [4] = qHTS for differential inhibitors of proliferation of Plasmodium falciparum line Dd2 (AID 1882); settings: Potency: Plasmodium falciparum Dd2 proliferation inhibition;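 note: series mostly up to about 29 µM; compound exposure of 72 h on infected erythrocytes; nearly all actives have a fitted effect of over 65% in size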
# In short: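 RBC culture, 0.3% parasitemia / 2.5% Hct final; cpd added by pin tool in DMSO; 72 h, 37 C, 5% CO2; lysis buffer + SYBR Green I, o/n RT dark; FI 485/535; norm. to artemisinin 0.29 uM and DMSO.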
# [5] = qHTS for differential inhibitors of proliferation of Plasmodium falciparum line W2 (AID 1883); settings: Potency: Plasmodium falciparum W2 proliferation inhibition;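 note: parasites grown with compound for 72 h before lysis and staining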; note: potency is the fitted concentration of half-maximal effect
# [6] = qHTS for differential inhibitors of proliferation of Plasmodium falciparum line HB3 (AID 1886); settings: Potency: Plasmodium falciparum HB3 proliferation inhibition;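 note: parasites grown with compound for 72 h before SYBR Green readout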
# [7] = qHTS Assay for Modulators of Human Peripheral Myelin Protein 22 (PMP22) Expression/Activity (AID 1967; active = well fitted curve in the direction sought with a large enough effect in the signal ratio; the % refers to the signal ratio)
# In short: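 MSC80 mouse Schwann cells stably carrying Pmp22 promoter–green click beetle luciferase plus EF-alpha–red luciferase control were dosed for 24h at 37 °C. Dual-colour luminescence was filter-overlap corrected; %Activity came from green/red ratio versus untreated cells.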
# [8] = molecular target: ATP-dependent DNA helicase Q1 (Homo sapiens) (UniProt P46063); test: qHTS Validation Assay for Inhibitors of RecQ-Like Dna Helicase 1 (RECQ1) (AID 2353)
# ATP-dependent DNA helicase Q1 (Homo sapiens), sequence (P46063 whole entry, looked up): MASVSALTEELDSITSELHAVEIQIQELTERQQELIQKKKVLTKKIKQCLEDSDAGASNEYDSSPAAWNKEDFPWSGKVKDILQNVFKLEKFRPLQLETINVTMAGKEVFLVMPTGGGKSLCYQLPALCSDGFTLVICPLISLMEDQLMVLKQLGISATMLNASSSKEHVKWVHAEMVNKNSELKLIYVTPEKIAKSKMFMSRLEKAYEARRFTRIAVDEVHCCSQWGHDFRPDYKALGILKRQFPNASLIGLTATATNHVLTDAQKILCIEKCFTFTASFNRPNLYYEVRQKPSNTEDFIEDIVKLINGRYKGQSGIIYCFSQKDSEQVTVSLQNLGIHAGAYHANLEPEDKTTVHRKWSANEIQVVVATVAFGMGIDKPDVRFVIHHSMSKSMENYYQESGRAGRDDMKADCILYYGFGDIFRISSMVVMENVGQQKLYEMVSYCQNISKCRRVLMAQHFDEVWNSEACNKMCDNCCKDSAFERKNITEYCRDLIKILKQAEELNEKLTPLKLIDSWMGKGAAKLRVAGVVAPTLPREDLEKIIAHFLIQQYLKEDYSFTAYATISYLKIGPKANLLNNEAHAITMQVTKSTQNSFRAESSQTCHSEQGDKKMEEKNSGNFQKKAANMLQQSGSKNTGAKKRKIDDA
# In short: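 RECQ1T1 50 nM; forked duplex (20 bp + 30-nt ss tails) 200 nM, ATP 2 mM final; pH 8.0, 2 mM MgCl2, 2.5 ug/ml poly(dI-dC); 15 min compound preincubation; discontinuous kinetic read over 2 h at RT.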
# [9] = molecular target: RecQ-like DNA helicase BLM (Homo sapiens) (UniProt P54132); test: qHTS Validation Assay for Inhibitors of Bloom's syndrome helicase (BLM) (AID 2364)
# RecQ-like DNA helicase BLM (Homo sapiens), sequence (P54132 whole entry, looked up): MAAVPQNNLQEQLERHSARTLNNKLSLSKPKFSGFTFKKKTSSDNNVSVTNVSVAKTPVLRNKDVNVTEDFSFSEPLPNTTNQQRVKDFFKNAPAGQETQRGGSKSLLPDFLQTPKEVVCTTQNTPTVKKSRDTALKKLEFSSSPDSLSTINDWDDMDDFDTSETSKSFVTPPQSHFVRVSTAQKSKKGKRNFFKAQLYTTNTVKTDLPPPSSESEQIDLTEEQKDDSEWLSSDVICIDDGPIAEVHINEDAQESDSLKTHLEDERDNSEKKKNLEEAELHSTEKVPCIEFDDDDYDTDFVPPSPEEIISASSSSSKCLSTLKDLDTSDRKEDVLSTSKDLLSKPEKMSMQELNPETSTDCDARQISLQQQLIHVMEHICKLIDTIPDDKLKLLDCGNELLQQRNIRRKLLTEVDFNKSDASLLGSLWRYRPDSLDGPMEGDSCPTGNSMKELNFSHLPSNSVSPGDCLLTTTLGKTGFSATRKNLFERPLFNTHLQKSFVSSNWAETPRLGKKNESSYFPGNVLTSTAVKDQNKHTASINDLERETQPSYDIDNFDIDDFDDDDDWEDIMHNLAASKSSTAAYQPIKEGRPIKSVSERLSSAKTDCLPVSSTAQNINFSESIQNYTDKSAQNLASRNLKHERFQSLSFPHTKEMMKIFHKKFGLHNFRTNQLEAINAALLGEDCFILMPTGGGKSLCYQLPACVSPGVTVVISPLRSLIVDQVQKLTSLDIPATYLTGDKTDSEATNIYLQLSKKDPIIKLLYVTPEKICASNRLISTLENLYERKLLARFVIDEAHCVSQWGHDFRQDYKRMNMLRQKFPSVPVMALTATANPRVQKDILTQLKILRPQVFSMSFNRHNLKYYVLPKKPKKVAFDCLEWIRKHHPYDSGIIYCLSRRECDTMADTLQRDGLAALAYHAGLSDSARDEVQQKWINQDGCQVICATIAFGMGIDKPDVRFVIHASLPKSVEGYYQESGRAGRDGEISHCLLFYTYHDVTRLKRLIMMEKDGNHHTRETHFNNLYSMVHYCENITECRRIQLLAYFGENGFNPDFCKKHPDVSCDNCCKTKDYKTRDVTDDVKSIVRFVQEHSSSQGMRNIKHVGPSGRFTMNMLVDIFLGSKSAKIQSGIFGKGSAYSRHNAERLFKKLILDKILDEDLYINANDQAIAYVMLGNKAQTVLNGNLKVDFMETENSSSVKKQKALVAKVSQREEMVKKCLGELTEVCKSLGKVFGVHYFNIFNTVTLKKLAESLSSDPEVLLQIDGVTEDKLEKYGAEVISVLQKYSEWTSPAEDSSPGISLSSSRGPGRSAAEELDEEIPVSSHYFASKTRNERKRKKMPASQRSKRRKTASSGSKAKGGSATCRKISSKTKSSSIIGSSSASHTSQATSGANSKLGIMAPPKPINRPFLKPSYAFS
# In short: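 BLM 50 nM in 25 mM Tris-HCl pH 8.0, 5 mM NaCl, 2 mM MgCl2, 1 mM DTT, 0.01% Tween-20, 2.5 ug/ml poly(dI-dC); 15 min cpd preinc, RT. Start: 200 nM forked DNA + 2 mM ATP (final). TAMRA read, 2 reads 2 h apart.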
# [10] = qHTS Assay for Identification of Small Molecule Inducers of Hypoxia Response (AID 2120; active = well fitted curve in the direction sought with a large enough effect in the signal ratio, with a control signal flat, not every such curve was filed as active; the % refers to the signal ratio)
# In short: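 Read-out: CCF4 FRET emission ratio 460nm/530nm (excitation 405nm), converted to %Activity, with AC50 fitted across a compound titration. ME-180 cells carried an HRE-driven beta-lactamase reporter; compound exposure 17 h, 37 degrees C.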
smiles,measurement,setting,value
CC(C)c1cccc(C(C)C)c1O,Potency,[1],inactive
same,Potency,[2],inactive
same,Potency,[3],inactive
same,Potency,[4],inactive
same,Potency,[5],inactive
same,Potency,[6],inactive
same,outcome,[7],inactive
same,Potency,[8],inactive
O=P1(N(CCCl)CCCl)NCCCO1 (stereo not given),Potency,[1],inactive
same,Potency,[2],inactive
same,Potency,[3],inactive
same,Potency,[4],inactive
same,Potency,[5],inactive
same,Potency,[6],inactive
same,Potency,[8],inactive
same,outcome,[9],inactive
COP(=S)(OC)Oc1ccc(SC)c(C)c1,outcome,[10],inactive
C=C(C)[C@H]1CN[C@H](C(=O)O)[C@H]1CC(=O)O,Potency,[1],inactive
same,Potency,[2],inactive
same,Potency,[3],inactive
same,Potency,[4],inactive
same,Potency,[5],inactive
same,Potency,[6],inactive
same,Potency,[8],inactive
O=c1[nH]oc2c1CCNC2,Potency,[1],inactive
same,Potency,[2],inactive
same,Potency,[3],inactive
same,Potency,[4],inactive
same,Potency,[5],inactive
same,Potency,[6],inactive
same,Potency,[8],inactive
CC(C)N(CCC(C(N)=O)(c1ccccc1)c1ccccn1)C(C)C (stereo not given),Potency,[2],inactive
same,Potency,[3],inactive
same,Potency,[4],inactive
same,Potency,[5],8.91 µM (active)
same,Potency,[6],inactive
same,outcome,[7],inactive
same,Potency,[8],inactive
same,outcome,[9],inactive
CN1C(=O)CCS(=O)(=O)C1c1ccc(Cl)cc1 (stereo not given),Potency,[1],inactive
same,Potency,[2],inactive
same,Potency,[3],inactive
same,Potency,[4],inactive
same,Potency,[6],inactive
same,Potency,[8],inactive
same,outcome,[9],inactive
CC(NC(C)(C)C)C(=O)c1cccc(Cl)c1 (stereo not given),Potency,[1],12.6 µM (active)
same,Potency,[2],inactive
same,Potency,[3],inactive
same,Potency,[6],inactive
same,outcome,[7],inactive
same,Potency,[8],inactive
CC(C)NC(C)C,outcome,[10],inactive
NCCc1ccc(O)cc1,Potency,[1],inactive
same,Potency,[2],inactive
same,Potency,[3],inactive
same,Potency,[4],inactive
same,Potency,[5],inactive
same,Potency,[6],inactive
same,outcome,[7],inactive
same,Potency,[8],inactive
O=C(CCCN1CCC2(CC1)C(=O)NCN2c1ccccc1)c1ccc(F)cc1,Potency,[8],inactive
CCOC(=O)CC(SP(=S)(OC)OC)C(=O)OCC (stereo not given),outcome,[10],inactive
COc1cc(OC)c(OC)cc1C=O,outcome,[10],inactive
C[C@]1(O)CC[C@H]2[C@@H]3CCC4=CC(=O)CC[C@]4(C)[C@@]3(F)[C@@H](O)C[C@@]21C,outcome,[10],inactive
